mHTT-CaM PPI inh = disrupts binding of mutant huntingtin to calmodulin | P42858 | AlphaScreen His-mHTT/GST-CaM binding, luminescence | inhibition, % at 15 µM | 190,000 compounds, 3.6% hits | AID 1671202;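 further: 0% = both proteins with DMSO and 100% = one protein alone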
Pf apPOL block = Pf-apPOL DNA polymerase inhibition. inhibition, % at 10 µM. Recombinant Pf-apPOL, molecular beacon fluorescence, 1.5 h. 210,000 compounds, 0.25% hits. AID 1794808
* marks the source's active call; other numbers are inactive results; x = no result given. Only some compounds are listed: those with a hit (about 3.5% of all), similar ones and a draw of the others. No stated cut-off is given here; in the data, active means inhibition above about 50%; inactive means the rest.

SMILES | mHTT-CaM PPI inh | Pf apPOL block
CCC(=O)NC(c1ccccc1)c1cc([N+](=O)[O-])c2cccnc2c1O (configuration not stated) | 100* | 1
CC(C)(C)n1cnc2cc(NCc3ccc(Br)cc3)ccc21 | 61* | -4
Clc1cccc(N2CCN(c3ncnc4c3nc3n4CCCC3)CC2)c1 | 50 | 0
CCn1cc(CN2CCC(C(=O)NCc3ccc(C)o3)CC2)c2cc(Cl)ccc21 | 10 | 2
O=[N+]([O-])c1ccc(/C=C/S(=O)(=O)N2C=Cc3ccccc3C2c2c[nH]c3ccccc23)cc1 (configuration not stated) | 57* | 2
Cc1ccc(NC(=O)Cc2nc(-c3ccccn3)n[nH]2)cc1C | 96* | -15
O=C(CCc1ccccc1)N1CCc2c(nc3cc(-c4ccccc4)[nH]n3c2=O)C1 | 72* | 8
COc1cccc(C2=NN(C(=O)CN(C)C(C)=O)C(c3ccc(F)cc3)C2)c1 (configuration not stated) | 17 | -2
CC(C)(C)CC(C)(C)c1ccc(OCC(O)C[N+](C)(C)C)cc1 (configuration not stated) | 28 | -1
c1cncc(C2Oc3ccccc3C3CC(c4cccs4)=NN32)c1 (configuration not stated) | 25 | -37
COc1cc(C(CC(=O)N2CCN(c3ccccc3)CC2)c2c(OC)cc(OC)c3ccc(=O)oc23)cc(OC)c1OC (configuration not stated) | 71* | -3
CC(=O)c1ccc(NC(=O)c2cc3ccccc3o2)cc1 | 0 | -1
COc1ccccc1N1CCN(CCOc2ccc(Cl)cc2)CC1 | 7 | -2
CN(C)CCN1CCC(CN)C1 (configuration not stated) | 2 | 6
COc1ccc(N2CC(C(=O)N3CCCCC3C)CC2=O)cc1 (configuration not stated) | 21 | -8
O=C(CN1CCN(S(=O)(=O)c2ccc(F)cc2)CC1)c1ccc2c(c1)OCO2 | -3 | -7
O=c1c2c3c(sc2nc2ccc(NCc4ccco4)nn12)CCCC3 | 79* | -3
CC[C@H]1c2[nH]c3ccc(C(C)C)cc3c2[C@@H]2CCN3C(=O)CCC[C@H]1[C@H]23 | 71* | -9
Cc1onc(-c2ccccc2Cl)c1C(=O)NC12CC3CC(CC(C3)C1)C2 | -2 | -4
O=C(C1CCC1)N1CCCC(c2ccnc(Nc3ccccc3)n2)C1 (configuration not stated) | 24 | -2
CCOc1ccccc1NC(=O)C(=O)NCc1ccc(CC)cc1 | -9 | 20
CN(C)c1ccc(/C=C/c2cc(/C=C/c3ccc(N(C)C)cc3)[n+]3nn(C)nc3n2)cc1 | 100* | 0
CCOc1cc2c(c([N+](=O)[O-])c1)NC(c1ccc(Br)cc1)C1CC=CC21 (configuration not stated) | 16 | -1
Nc1c(C(=O)C23CC4CC(CC(C4)C2)C3)sc2sc3c(O)cc(=O)[nH]c3c12 | 52* | x
C[C@H](CCC(=O)OCc1cn(CC(=O)c2ccc(O)cc2)nn1)[C@H]1CC[C@H]2[C@@H]3CC[C@@H]4C[C@H](O)CC[C@]4(C)[C@H]3C[C@H](O)[C@]12C | 26 | 1
SMILES | mHTT-CaM PPI inh | Pf apPOL block
CN(C)CCNC(=O)C1CCN(c2nc3ccc(-c4ccncc4)nc3s2)CC1 | -2 | -6
Cc1ccccc1N=C1Nc2ccccc2N[C@]12C[C@H]1CCCC(=O)N3CC[C@@H](C2)[C@@H]13 | 15 | -1
CCCNC(=O)c1c[nH]c2ccc(S(=O)(=O)N(C)c3ccc(Br)cc3)cc2c1=O | 39 | -6
Cc1ccccc1-c1nc(C2CCN(C(=O)c3ccc(F)c(Cl)c3)CC2)no1 | 94* | 2
COc1cc(C2Nc3c(C)cccc3C3C=CCC32)cc(Br)c1OC (configuration not stated) | 0 | -2
CCN1C(=O)C(C)(C(=O)NCc2ccc(C)cc2)Oc2cccnc21 (configuration not stated) | -4 | -2
COCCC1CCN(C(=O)CN(C)C(=O)c2ccccn2)CC1 | -10 | -7
N=c1n(Cc2ccccc2)c2ccccc2n1CC(O)COc1ccc(Cl)cc1 (configuration not stated) | 60* | 7
O=C(Nc1ccc(N2CCOCC2)cc1)c1ccccc1F | 4 | 0
Cc1ccc(-c2nc3ncccn3c2Nc2c(C)cccc2C)o1 | 10 | -6
CC(=O)N1CCN(C(=O)c2cc3cn(C(C)C)cc3s2)CC1 | 13 | -1
CC(CCc1ccc(O)cc1)Nc1ccc2[nH]ncc2c1 (configuration not stated) | 40 | 1
Cc1cccc(C(=O)N=c2sccn2Cc2ccccc2C(=O)N2CCCC2)c1 | 15 | 0
O=C(O)c1cc(Br)cc2c1NC(c1ccc(F)cc1)C1CC=CC21 (configuration not stated) | 95* | 8
COc1ccc(C2=CC(c3cccc(Br)c3)n3nc(CCCO)nc3N2)cc1OC (configuration not stated) | 53* | -6
CCc1nc(C)cn1S(=O)(=O)c1ccc(Cl)cc1 | -7 | 13
CC(C)C(=O)N1CCc2nc3cc(-c4ccccc4Cl)[nH]n3c(=O)c2C1 | 58* | 13
C#CC(CC)(CC)NC(=O)NCCCCCCNC(=O)NC(C#C)(CC)CC | x | -18
COc1cc(Br)c(CNCc2ccc3c(c2)OCO3)cc1OC | -3 | -2
COc1ccc(Cn2c(SCC3OCCO3)nc3ccsc3c2=O)cc1 | -12 | -9
COc1cccc(NC2=C(n3nnc4ccccc43)C(=O)c3ccccc3C2=O)c1 | 8 | -1
O=c1oc2ccccc2c(NCCN2CCOCC2)c1[N+](=O)[O-] | -1 | -8
Nc1nnc(SCC(=O)N2CCCc3ccccc32)s1 | -2 | -8
Cc1ccc(Br)cc1N1CCC(C(=O)Nc2cccc(F)c2)C1=O (configuration not stated) | 31 | -7
c1ccc(-c2csc(Nc3ncccn3)n2)nc1 | 98* | -1
SMILES | mHTT-CaM PPI inh | Pf apPOL block
CCC(=O)N1CCc2sc(C(=O)NCc3ccc(CC)cc3)cc2C1 | 16 | -18
COc1cc(/C=C(\C#N)c2nc3ccccc3[nH]2)cc2c1OCO2 | 69* | -4
CC(C)(C)CC(=O)Nc1nc2ccc(S(C)(=O)=O)cc2s1 | 1 | -5
COc1ccc(NC(=O)Cn2c(-c3ccccc3F)nc3ccccc3c2=O)cc1OC | 1 | -1
CCn1c(=O)c(-c2ccc(C(=O)Nc3ccc(F)c(F)c3)cc2)nc2cccnc21 | 4 | -5
COc1ccc(OC(NC(=O)/C=C/c2ccccc2)C(Cl)(Cl)Cl)cc1 (configuration not stated) | 51* | 1
O=Cc1ccc(-c2ccc([N+](=O)[O-])cc2)o1 | 5 | -6
Cc1sc(N=Cc2cc(Br)ccc2O)c(C#N)c1C | 26 | -8
Clc1ccc(-c2cn3nc(-c4ccccc4)sc3n2)cc1 | 3 | -6
CC[C@@H]1C(c2cccc(C)c2)=NN(c2ccc(Br)cc2)[C@H]1C(=O)N1CCOC1=O | 66* | 2
CCS(=O)(=O)c1ccc(CC(=O)Nc2nnc(-c3ccccc3Cl)o2)cc1 | 68* | -8

Source: PubChem BioAssay (University of Kansas High Throughput Screening Laboratory)
